CYP2C9 activ: increases human cytochrome P450 2C9 activity; activation factor at 5 µM; recombinant CYP2C9, luciferin-H conversion, luminescence; stronger effect = higher value; factor 1 = untreated enzyme, 0 = blocked; P11712; AID 1024; actives 1.4% (n = 96,000);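 active means activation factor of 2 or more for CYP2C9 at a 5 µM dose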;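 further: 0 = sulfaphenazole-blocked wells and 1 = vehicle-only wells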
PostGolgi ctrl: inhibits growth of the yeast control strain | actives 5% (n = 98,000) | inhibition, % at 10 µM | AID 738 | efflux-deficient yeast background strain, growth absorbance A615, 16 h
CYP2C19 activ: cytochrome P450 2C19 (human) activation; 96,000 tested, under 10 active; P33261; recombinant CYP2C19, luciferin-H EGE luminescence; stronger effect = higher value; 0 = fully inhibited enzyme, 1 = untreated enzyme; activation factor at 5 µM;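 active means activation factor of at least 2 at 5 µM in the primary screen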;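 further: 0 = wells with 2.5 mM tranylcypromine and 1 = vehicle-only wells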
Target sequence (P33261 whole entry, looked up): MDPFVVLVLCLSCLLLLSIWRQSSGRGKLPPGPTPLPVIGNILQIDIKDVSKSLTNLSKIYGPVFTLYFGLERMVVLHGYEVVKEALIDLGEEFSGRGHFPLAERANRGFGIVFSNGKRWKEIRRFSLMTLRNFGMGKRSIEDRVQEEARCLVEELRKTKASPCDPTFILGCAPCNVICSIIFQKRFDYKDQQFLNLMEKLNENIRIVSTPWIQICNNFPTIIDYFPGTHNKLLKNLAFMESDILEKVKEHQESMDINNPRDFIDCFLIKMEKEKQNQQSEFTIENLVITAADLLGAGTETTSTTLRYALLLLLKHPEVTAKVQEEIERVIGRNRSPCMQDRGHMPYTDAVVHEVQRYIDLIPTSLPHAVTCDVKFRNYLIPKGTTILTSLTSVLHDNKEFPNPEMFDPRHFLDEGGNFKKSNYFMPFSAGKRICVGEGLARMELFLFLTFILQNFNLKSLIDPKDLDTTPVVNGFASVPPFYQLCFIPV
CYP2C9 inhib: blocks human cytochrome P450 2C9 | P11712 | CYP2C9 Supersomes, luciferin-H conversion, luminescence | inhibition, % at 5 µM | actives 20% (n = 96,000) | AID 777;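 active means blocking of liver enzyme CYP2C9 beyond about 50% at 5 µM, limit read from the data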
CYP2C19 inhib: human CYP2C19 inhibition; actives 21% (n = 96,000); AID 778; CYP2C19 Supersomes, luciferin-H EGE luminescence, 30 min; inhibition, % at 5 µM;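 active means CYP2C19 inhibition above a set limit at 5 µM in the primary screen, cut at about 50% in these data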;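 further: plate controls were negative control wells for no effect and 2.5 mM tranylcypromine positive control for full effect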
PostGolgi yeast: growth inhibition of a yeast mutant, post-Golgi transport screen | post-Golgi transport phenotypic cell assay | inhibition, % at 10 µM | actives 0.9% (n = 98,000) | AID 739;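 further: yeast cells grown in 1536-well plates; yeast grown about 18 h at 30C before absorbance read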
* = called active by the depositor; · = no result shown. Compounds with a hit are over-represented: about 32% of the library has one in this group of screens. Unless noted, no stated cut-off is given here; in the data, active means inhibition above about 30%; inactive means the rest.

SMILES | CYP2C9 activ | PostGolgi ctrl | CYP2C19 activ | CYP2C9 inhib | CYP2C19 inhib | PostGolgi yeast
O=C(NNS(=O)(=O)c1ccccc1)c1cnn(-c2ccccc2)c1-n1cccc1 | 0.5 | 3 | 0.8 | 47 | 24 | 19
COc1ccc(Cl)cc1S(=O)(=O)N1CCN(C)CC1 | 1.7 | 22 | 0.4 | -72 | 55* | -9
Cc1ccsc1C1Nc2ccc3ncccc3c2C2=C1C(=O)CC(C)(C)C2 (stereo not drawn) | 0.2 | 10 | 0 | 80* | 98* | -3
CCCCN(Cc1cc2cc(OC)ccc2[nH]c1=O)C(=O)c1ccco1 | 0.3 | 4 | 0.3 | 70* | 74* | -2
O=C(CSc1nnc(-c2ccco2)n1CC1CCCO1)NC1CCCC1 (stereo not drawn) | 1.2 | 6 | 0.5 | -23 | 54* | -2
O=C1c2ccccc2C(=O)N1CCC1=CCCCC1 | 0.8 | 15 | 0.4 | 20 | 61* | -4
COCCNC(=O)CN(C(=O)CCC(=O)Nc1cc(C)on1)c1cccc(C)c1C | 0.6 | -2 | 0.4 | 41 | 57* | -3
Cc1occc1-c1nnc(SCC(N)=O)n1Cc1ccccc1 | 1 | 8 | 0.9 | 2 | 11 | 3
C/C(=N\NS(=O)(=O)c1ccc(C)cc1)c1ccc(Br)s1 | 0.3 | 17 | 0.4 | 71* | 58* | -1
COc1ccc2c(c1)N(C)/C(=C1/SC(=NCc3ccccc3)N(c3ccccc3)C1=O)S2 | 0.6 | 9 | 0.9 | 36 | 8 | 7
COc1ccc(Cl)cc1NS(=O)(=O)c1cc(Cl)ccc1OC | 0.9 | 18 | 1.1 | 11 | -6 | -1
Cc1ccc(N(C(=O)C(F)(F)F)C(C(=O)NC2CCCCC2)c2cccs2)cc1 (stereo not drawn) | 0.4 | 14 | 0.7 | 55* | 31 | -2
CCOC(=O)C(CSCc1ccccc1)NC(=O)OC(C)(C)C (stereo not drawn) | 0.8 | 2 | 0.6 | 22 | 37 | -3
O=C(CN1CCc2ccccc2C1)NCc1ccco1 | 0.6 | 0 | 0.1 | 35 | 93* | 0
CCOC(=O)c1[nH]c(C)c(C(=O)OC(C)C(=O)Nc2ncc(Cl)cc2Cl)c1C (stereo not drawn) | 0.6 | 11 | 0.8 | 40 | 24 | -14
Nc1nonc1-c1noc(CCCCCN2C(=O)c3ccccc3C2=O)n1 | 0.9 | 13 | 0.9 | 13 | 6 | -1
COc1ccc(S(=O)(=O)N(C)CC(=O)Nc2c(F)cccc2F)cc1 | 1.8 | -5 | 0.2 | -84 | 80* | 15
CCS(=O)(=O)N1CCN(Cc2ccccc2OC)CC1 | 0.8 | -5 | 0.1 | 15 | 89* | -1
CC1C(c2ccccc2)N(C)C(c2ccccc2)CC1(O)c1ccccc1 (stereo not drawn) | 0.8 | 16 | 0.3 | 24 | 65* | 9
Cc1ccc(SCC(=O)N2CC(C)OC(C)C2)cc1 (stereo not drawn) | 0.7 | 5 | 0.3 | 30 | 69* | -3
COc1ccc(NC(=O)c2ccc(CN3CCN(c4ccccc4)CC3)cc2)cc1 | 0.9 | 4 | 1.1 | 10 | -11 | 64*
CCc1ccc(NC(=O)N(CCCN2CCOCC2)C(C)c2cc3cccc(OC)c3o2)cc1 (stereo not drawn) | 0.3 | 8 | 0.6 | 68* | 40 | -5
COc1ccc(C)cc1S(=O)(=O)N(C)CC(=O)Nc1ccc2c(c1)OCCO2 | 0.2 | 12 | 0.6 | 83* | 39 | 0
CCn1nnnc1SCC(=O)c1ccc2c(c1)OCCO2 | 0.8 | 1 | 0.7 | 20 | 34 | 0
Cc1cc(C)nc(SCC(=O)Nc2cc(C)on2)n1 | 1.1 | 10 | 0.6 | -10 | 35 | 10
SMILES | CYP2C9 activ | PostGolgi ctrl | CYP2C19 activ | CYP2C9 inhib | CYP2C19 inhib | PostGolgi yeast
CCCOc1ccc2ccccc2c1/C=N/n1cnnc1 | 0.4 | 22 | 0.4 | 57* | 60* | 2
COc1ccc(C2C=C(c3ccc(C)cc3)Nc3ncnn32)cc1 (stereo not drawn) | 0.7 | 7 | 0.7 | 34 | 28 | 1
CC(=NCCc1ccccc1)C1=C(O)CSC1=O | 0.6 | 25 | 0.3 | 39 | 67* | 3
CCOC(=O)c1[nH]c2ccc(OC)cc2c1NC(=O)CCN1CCc2ccccc2C1 | 0.8 | 32* | 0.9 | 21 | 6 | 8
Cc1ccc(CN2C(=O)CCC2C(=O)NCc2cccnc2)cc1 (stereo not drawn) | 1 | 24 | 0.8 | 3 | 19 | -17
O=C(Nc1ccc2c(c1)OCO2)c1c(F)c(F)c(F)c(F)c1F | 1 | 1 | 0.6 | 0 | 38 | 3
C=CCN(CC(=O)NCc1ccccc1)C(=O)c1csnn1 | 0.9 | 1 | 0.3 | 10 | 73* | -3
CCOc1cc(C#N)c(NC(=O)c2cccnc2)cc1OCC | 1 | 0 | 1.1 | -3 | -10 | -8
CCc1ccc(N/C(SCc2cccc(F)c2)=C(/C#N)C(=O)NCc2ccco2)cc1 | 0.3 | -4 | 0.5 | 68* | 55* | 15
CCn1c(SCC(=O)N2CCc3ccccc32)nc2c(c1=O)SC(C)C2 (stereo not drawn) | 0.1 | · | 0.8 | 93* | 23 | ·
O=C(CSc1nnc(-c2ccco2)o1)NC1CCCCC1 | 0.9 | -12 | 0.4 | 10 | 55* | -1
COc1ccc(NC(=O)CNc2cccc(C#N)c2)cc1Cl | 0.8 | -7 | 0.5 | 17 | 48 | 5
C=CCn1c(SCc2nc3ccccc3nc2C)nnc1-c1ccoc1C | 1.4 | 7 | 0 | -39 | 95* | -6
Cc1ccc([N+](=O)[O-])cc1NC(=O)CN1CCCCC1 | 1.3 | 8 | 0.8 | -31 | 16 | -2
O=C(Nc1ncc(Cc2cccc(Cl)c2)s1)c1cccs1 | 0.5 | 47* | 0.7 | 49 | 26 | 1
COc1ccccc1CC(=O)N1CCN(c2cccc(C(F)(F)F)c2)CC1 | 2* | 7 | 0.3 | -104 | 72* | 9
COc1cccc(OCCOCCN(C)CCO)c1 | 0.8 | -1 | 0.8 | 17 | 16 | 2
CC1CCCCC1NC(=O)c1ccc(CNc2c(N3CCCC3)c(=O)c2=O)cc1 (stereo not drawn) | 1 | 12 | 1.1 | 5 | -7 | 0
CCOC(=O)N1CCN(c2c(F)cc3[nH]c(=S)[nH]c3c2Br)CC1 | 0.3 | 33* | 0.6 | 70* | 42 | 1
CCOC(=O)C1CCN(C(=O)CCCCn2c(=O)[nH]c3ccccc3c2=O)CC1 | · | 15 | · | · | · | 1
CC1CCCCN1CCNC(=O)Cn1nc(-c2ccccc2)ccc1=O (stereo not drawn) | 1.2 | 0 | 1.2 | -20 | -20 | 39*
CS(=O)(=O)N(CC(=O)NCc1ccccn1)Cc1ccc(Cl)cc1 | · | -3 | · | · | · | 2
O=S1(=O)CCN(Cc2ccc(Cl)cc2)CC1 | 1.1 | -9 | 0.7 | -5 | 32 | 3
CC(=O)Nc1ccc(S(=O)(=O)NCc2csc(-c3cccnc3)n2)cc1 | 1 | 2 | 1 | -3 | -4 | -8
CC1(C(=O)NC2CCCCCCC2)CC1(Cl)Cl (stereo not drawn) | 0.9 | 5 | 0.7 | 8 | 27 | -8
Cc1cc(C)n(-c2ccc(C(=O)OCC(=O)NCc3ccco3)cc2)n1 | 0.9 | 0 | 1 | 11 | 2 | 7

Screens as filed in PubChem BioAssay.
